Data from PubChem BioAssay AID1159580 (chemical genetic matrix, 2015).
Screen size: about 5,500 compounds; about 2,000 (36%) were called active. Not shown: some 18% with an inconclusive outcome. Cut-off read from the data, not from the text of the source: active = normalized growth mostly below about 0.91 (no sharp cut-off); inconclusive = no clear call, values can overlap the other calls; inactive = mostly above about 0.92. This is one part of the list.

Test: chemical genetic growth profiling, strain panel (AID 1159580);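 note: tested at 20 µM; growth read once vehicle control cultures reached saturation at 30 °C; 1 = growth at the plate median or of vehicle wells; lower values mean less growth of the strain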
Conditions: growth OD

Measured: normalized growth

CC(=O)Nc1ccc(O)cc1
active: S. cerevisiae deletion strains, locus YKL068W, stronger effect = lower value 0.936 | S. cerevisiae deletion strains, locus YNL298W, strain CLA4, stronger effect = lower value 0.897 | S. cerevisiae deletion strains, locus YPR141C, strain kar3, stronger effect = lower value 0.911
inactive: S. cerevisiae deletion strains, locus YJR075W, strain HOC1, stronger effect = lower value 1.06 | S. cerevisiae deletion strains, locus YKL009W, strain mrt4, stronger effect = lower value 0.952 | S. cerevisiae deletion strains, locus YKL085W, strain MDH1 (second series), stronger effect = lower value 0.943 | S. cerevisiae deletion strains, locus YKL085W, strain MDH1, stronger effect = lower value 0.943 | S. cerevisiae deletion strains, locus YKL160W, strain elf1, stronger effect = lower value 1.01 | S. cerevisiae deletion strains, locus YKR001C, strain vps1, stronger effect = lower value 0.982 | S. cerevisiae deletion strains, locus YKR026C, strain gcn3, stronger effect = lower value 1.02 | S. cerevisiae deletion strains, locus YKR091W, strain srl3, stronger effect = lower value 1.01 | S. cerevisiae deletion strains, locus YLL001W, strain dnm1, stronger effect = lower value 0.998 | S. cerevisiae deletion strains, locus YLL026W, stronger effect = lower value 1.02 | S. cerevisiae deletion strains, locus YLL041C, strain sdh2, stronger effect = lower value 1.01 | S. cerevisiae deletion strains, locus YLR027C, strain aat2, stronger effect = lower value 1.01 | S. cerevisiae deletion strains, locus YLR039C, strain RIC1, stronger effect = lower value 0.742 | S. cerevisiae deletion strains, locus YLR058C, strain SHM2, stronger effect = lower value 0.984 | S. cerevisiae deletion strains, locus YLR102C, strain apc9, stronger effect = lower value 0.986 | S. cerevisiae deletion strains, locus YLR113W, strain HOG1, stronger effect = lower value 0.974 | S. cerevisiae deletion strains, locus YLR221C, strain rsa3, stronger effect = lower value 0.989 | S. cerevisiae deletion strains, locus YLR258W, strain gsy2, stronger effect = lower value 1.02 | S. cerevisiae deletion strains, locus YLR262C, strain YPT6 (second series), stronger effect = lower value 1.04 | S. cerevisiae deletion strains, locus YLR262C, strain YPT6, stronger effect = lower value 0.772 | S. cerevisiae deletion strains, locus YLR268W, strain sec22, stronger effect = lower value 0.978 | S. cerevisiae deletion strains, locus YLR320W, strain mms22, stronger effect = lower value 1.01 | S. cerevisiae deletion strains, locus YLR330W, strain CHS5, stronger effect = lower value 0.986 | S. cerevisiae deletion strains, locus YLR342W, strain FKS1 (second series), stronger effect = lower value 1.05 | S. cerevisiae deletion strains, locus YLR342W, strain FKS1, stronger effect = lower value 1.03 | S. cerevisiae deletion strains, locus YLR357W, strain rsc2, stronger effect = lower value 1.02 | S. cerevisiae deletion strains, locus YLR370C, strain arc18, stronger effect = lower value 1.01 | S. cerevisiae deletion strains, locus YLR371W, strain rom2, stronger effect = lower value 0.999 | S. cerevisiae deletion strains, locus YLR384C, strain iki3, stronger effect = lower value 1.01 | S. cerevisiae deletion strains, locus YLR418C, strain cdc73, stronger effect = lower value 1.08 | S. cerevisiae deletion strains, locus YML016C, strain PPZ1, stronger effect = lower value 0.975 | S. cerevisiae deletion strains, locus YML032C, strain rad52, stronger effect = lower value 0.971 | S. cerevisiae deletion strains, locus YML120C, strain ndi1, stronger effect = lower value 1.02 | S. cerevisiae deletion strains, locus YML124C, strain tub3, stronger effect = lower value 0.972 | S. cerevisiae deletion strains, locus YMR058W, strain fet3, stronger effect = lower value 1.03 | S. cerevisiae deletion strains, locus YMR078C, strain ctf18, stronger effect = lower value 0.986 | S. cerevisiae deletion strains, locus YMR125W, strain sto1, stronger effect = lower value 1.01 | S. cerevisiae deletion strains, locus YMR129W, stronger effect = lower value 1.01 | S. cerevisiae deletion strains, locus YMR205C, strain PFK2, stronger effect = lower value 1.02 | S. cerevisiae deletion strains, locus YMR223W, strain ubp8, stronger effect = lower value 0.98 | S. cerevisiae deletion strains, locus YMR231W, strain pep5, stronger effect = lower value 1.03 | S. cerevisiae deletion strains, locus YMR307W, strain GAS1, stronger effect = lower value 0.876 | S. cerevisiae deletion strains, locus YNL067W, strain RPL9B, stronger effect = lower value 1.04 | S. cerevisiae deletion strains, locus YNL071W, strain lat1, stronger effect = lower value 1.02 | S. cerevisiae deletion strains, locus YNL153C, strain GIM3, stronger effect = lower value 0.998 | S. cerevisiae deletion strains, locus YNL183C, strain NPR1, stronger effect = lower value 0.955 | S. cerevisiae deletion strains, locus YNL209W, strain ssb2, stronger effect = lower value 1.02 | S. cerevisiae deletion strains, locus YNL233W, strain BNI4, stronger effect = lower value 1.03 | S. cerevisiae deletion strains, locus YNL248C, strain rpa49, stronger effect = lower value 0.998 | S. cerevisiae deletion strains, locus YNL250W, strain rad50, stronger effect = lower value 0.937 | S. cerevisiae deletion strains, locus YNL271C, strain bni1, stronger effect = lower value 0.936 | S. cerevisiae deletion strains, locus YNL307C, strain MCK1, stronger effect = lower value 1.01 | S. cerevisiae deletion strains, locus YNL322C, strain KRE1 (second series), stronger effect = lower value 1.02 | S. cerevisiae deletion strains, locus YNR049C, strain mso1, stronger effect = lower value 1.03 | S. cerevisiae deletion strains, locus YNR052C, strain pop2, stronger effect = lower value 0.974 | S. cerevisiae deletion strains, locus YOL006C, strain TOP1, stronger effect = lower value 1.14 | S. cerevisiae deletion strains, locus YOL012C, strain htz1 0.778 | S. cerevisiae deletion strains, locus YOL147C, strain pex11, stronger effect = lower value 0.98 | S. cerevisiae deletion strains, locus YOR001W, strain rrp6, stronger effect = lower value 1.01 | S. cerevisiae deletion strains, locus YOR061W, strain CKA2, stronger effect = lower value 0.972 | S. cerevisiae deletion strains, locus YOR069W, strain VPS5, stronger effect = lower value 0.984 | S. cerevisiae deletion strains, locus YOR070C, strain gyp1, stronger effect = lower value 1.01 | S. cerevisiae deletion strains, locus YOR080W, strain dia2, stronger effect = lower value 1.03 | S. cerevisiae deletion strains, locus YOR083W, strain WHI5, stronger effect = lower value 0.988 | S. cerevisiae deletion strains, locus YOR106W, strain vam3, stronger effect = lower value 1.01 | S. cerevisiae deletion strains, locus YOR136W, strain idh2, stronger effect = lower value 1.01 | S. cerevisiae deletion strains, locus YOR144C, strain elg1, stronger effect = lower value 0.968 | S. cerevisiae deletion strains, locus YOR184W, strain ser1, stronger effect = lower value 0.998 | S. cerevisiae deletion strains, locus YOR231W, strain MKK1, stronger effect = lower value 0.997 | S. cerevisiae deletion strains, locus YOR265W, strain rbl2, stronger effect = lower value 1.02 | S. cerevisiae deletion strains, locus YOR270C, strain vph1, stronger effect = lower value 1.02 | S. cerevisiae deletion strains, locus YOR290C, strain snf2, stronger effect = lower value 1 | S. cerevisiae deletion strains, locus YOR316C, strain cot1, stronger effect = lower value 0.982 | S. cerevisiae deletion strains, locus YPL051W, strain arl3, stronger effect = lower value 1.01 | S. cerevisiae deletion strains, locus YPL055C, strain LGE1, stronger effect = lower value 1 | S. cerevisiae deletion strains, locus YPL078C, strain atp4, stronger effect = lower value 1.01 | S. cerevisiae deletion strains, locus YPL106C, strain sse1, stronger effect = lower value 1.02 | S. cerevisiae deletion strains, locus YPL240C, strain hsp82, stronger effect = lower value 1.02 | S. cerevisiae deletion strains, locus YPL241C, strain CIN2, stronger effect = lower value 0.981 | S. cerevisiae deletion strains, locus YPL256C, strain CLN2, stronger effect = lower value 0.982 | S. cerevisiae deletion strains, locus YPR119W, strain clb2, stronger effect = lower value 0.973 | S. cerevisiae deletion strains, locus YPR163C, strain tif3, stronger effect = lower value 0.992 | S. cerevisiae deletion strains, locus YPR167C, strain met16, stronger effect = lower value 0.972 | S. cerevisiae deletion strains, strain wtn01, stronger effect = lower value 0.967 | S. cerevisiae strains, strain wild type, stronger effect = lower value 0.953
